Measured values from PubChem BioAssay (EPA / NIEHS).
Records with an inconclusive call do not appear. Where a structure was tested more than once in an assay, its records may differ in their call. The source made the active and inactive calls. How the source made its calls: active means hit-call score of the fitted dose curve at least 0.9, where 1 is the maximum; inconclusive means response in the unintended direction; inactive means score below 0.9.

Assay: Tanguay_ZF_120hpf_EYE_legacy: (Legacy) Oregon State University Tanguay Lab 120 Hour Post-fertilization zebrafish Assay for Eye Malformation (AID 2283636);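 further: binary presence or absence of eye malformation scored by brightfield in 120 hpf larvae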
Protocol: Tanguay_ZF_120hpf_legacy is a whole embryo, multiplexed endpoint assay using zebrafish larvae exposed for 120 hours post fertilization on a 96-well plate.Tanguay_ZF_120hpf_EYE_legacy is one of one assay component(s) measured or calculated from the Tanguay_ZF_120hpf_legacy assay. It is designed to make measurements of zebrafish development as detected with brightfield microscopy of developing zebrafish embryos.Data from the assay component Tanguay_ZF_120hpf_EYE_legacy was analyzed into 1 assay endpoints. This assay endpoint, Tanguay_ZF_120hpf_EYE_legacy, was analyzed in the positive analysis fitting direction relative to DMSO as the negative control and baseline of activity. Using a type of morphology reporter, gain-of-signal activity can be used to understand changes in developmentals as they relate to the whole embryo. To generalize the intended target to other relatable targets, this assay endpoint is annotated to the zebrafish development intended target family, where the subfamily is embryonic eye development.
Zebrafish husbandry: Tropical 5D wild-type adult zebrafish were housed in at an approximate density of 1000 per 100 gallon tank at the Sinnhuber Aquatic Research Laboratory, Oregon State University, Corvallis, OR. Each tank was kept at standard laboratory conditions of 28C on a 14-h light/10-h dark photoperiod in fish water consisting of reverse osmosis water supplemented with a commercially available salt (Instant Ocean). Spawning funnels were placed into the tanks the night prior, and embryos were collected and staged. To increase bioavailability, the chorion was enzymatically removed using pronase (63.6mg/ml, >/= 3.5U/mg, Sigma-Aldrich: P5147) at 4 hours post fertilization (hpf) using a custom automated dechorionator.Chemical exposures: Six hpf dechorionated embryos were placed 1 embryo per well in a 96-well plate prefilled with 90 ul of EM using automated embryo placement systems (AEPS). Ten microliters of each row of dilution plate 2 was added to 2 exposure plates. The final DMSO concentration used was 0.64% (vol/vol). Thirty-two embryos were also exposed to 5uM trimethyltin chloride (positive control). Plates were sealed to prevent evaporation and foil covered to reduce light exposure and kept in a 28C incubator. Embryos were statically exposed until 120 hpf. At 24 hpf, embryos were assessed for photomotor response using a custom photomotor response analysis tool (PRAT) and for developmental toxicity endpoints (MO24: mortality at 24 hpf, DP: developmental progression, SM: spontaneous movement, and NC: notochord distortion). At 120 hpf, locomotor activity was measured using Viewpoint Zebralab and assessed for 18 endpoints. Zebrafish acquisition and analysis program (ZAAP), a custom program designed to inventory, acquire, and manage zebrafish data, was used to collect developmental endpoints as either present or absent (i.e., binary responses were recorded). If mortality occurred for an embryo (at either 24 or 120 hpf), the non-mortality endpoints were not measured.

SMILES | outcome | AC50
CCOP(=S)(OCC)Oc1nc(Cl)c(Cl)cc1Cl | inactive | 
CCCCCCCCc1ccc(O)cc1 | inactive | 
COc1cc(-c2ccc(N)c(OC)c2)ccc1N | inactive | 57 µM (active)
CC(C)(c1ccccc1)c1ccc(O)c(C(C)(C)c2ccccc2)c1 | inactive | 
C=CC(=O)OCCCCCC(C)C | inactive | 
CCC(=O)C(CC(C)N(C)C)(c1ccccc1)c1ccccc1 (stereo not given) | inactive | 
CC(C)(C)CC(C)(C)c1ccc(O)cc1 | inactive | 
C[C@]12CCC(=O)C[C@@H]1CC[C@@H]1[C@@H]2CC[C@]2(C)[C@@H](O)CC[C@@H]12 | inactive | 
O=C(Nc1ccc2[nH]ccc2c1)c1cc2cc(F)ccc2n1Cc1cccc(F)c1 | inactive | 
CC(=O)[O][Hg][c]1ccccc1 | inactive | 
CCC(C)(C)c1ccc(O)c(C(C)(C)CC)c1 | inactive | 
CC12CC1(C)C(=O)N(c1cc(Cl)cc(Cl)c1)C2=O (stereo not given) | inactive | 
O=C(O)C(Cl)(Cl)Cl | inactive | 
ClC1(Cl)C2(Cl)C3(Cl)C4(Cl)C(Cl)(Cl)C5(Cl)C3(Cl)C1(Cl)C5(Cl)C24Cl (stereo not given) | inactive | 
NC(=O)O | inactive | 
C[C@@H]1C[C@@H]([C@H](O)CC2CC(=O)NC(=O)C2)C(=O)[C@@H](C)C1 | inactive | 
O=C1C2(Cl)C3(Cl)C4(Cl)C(Cl)(Cl)C5(Cl)C3(Cl)C1(Cl)C5(Cl)C24Cl (stereo not given) |  | 79.7 µM (active)
Cn1sc(Cl)cc1=O | inactive | 
CC(C)(OO)c1ccccc1 | inactive | 
CN(C)N=O | inactive | 
O=[N+]([O-])c1ccc(O)c([N+](=O)[O-])c1 | inactive | 
CC(C)(C)c1cc(O)ccc1O | inactive | 
O=C(O)C(F)(F)C(F)(F)C(F)(F)C(F)(F)C(F)(F)C(F)(F)C(F)(F)C(F)(F)C(F)(F)C(F)(F)F | inactive | 
CCOP(=S)(OCC)SCSP(=S)(OCC)OCC | inactive | 
O=c1[nH]c(=O)[nH]c(=O)[nH]1 | inactive | 
O=C(O)C(F)(F)C(F)(F)C(F)(F)C(F)(F)C(F)(F)C(F)(F)F | inactive | 
CCN1CCC2(CC1)COc1cc3c(cc12)N(C(=O)c1ccc(-c2ccc(-c4nnc(C)o4)cc2C)cc1)CC3 | inactive | 
Cc1ccccc1N | inactive | 
C=C(C)C(=O)[O][Sn]([CH2]CCC)([CH2]CCC)[CH2]CCC | inactive | 
